According to PubChem BioAssay (EPA / NIEHS):
Results filed as inconclusive are left out. Some structures have more than one record in an assay (separate samples or runs), and their calls can disagree. Activity calls are given as the source filed them. How the source made its calls: active means hit-call score of the fitted dose curve at least 0.9, where 1 is the maximum; inconclusive means response in the unintended direction; inactive means score below 0.9.

Experiment: Tanguay_ZF_120hpf_CIRC_legacy: (Legacy) Oregon State University Tanguay Lab 120 Hour Post-fertilization zebrafish Assay for Circulatory Malformation (AID 2283651)
Protocol: Tanguay_ZF_120hpf_legacy is a whole embryo, multiplexed endpoint assay using zebrafish larvae exposed for 120 hours post fertilization on a 96-well plate.Tanguay_ZF_120hpf_CIRC_legacy is one of one assay component(s) measured or calculated from the Tanguay_ZF_120hpf_legacy assay. It is designed to make measurements of zebrafish development as detected with brightfield microscopy of developing zebrafish embryos.Data from the assay component Tanguay_ZF_120hpf_CIRC_legacy was analyzed into 1 assay endpoints. This assay endpoint, Tanguay_ZF_120hpf_CIRC_legacy, was analyzed in the positive analysis fitting direction relative to DMSO as the negative control and baseline of activity. Using a type of morphology reporter, gain-of-signal activity can be used to understand changes in developmentals as they relate to the whole embryo. To generalize the intended target to other relatable targets, this assay endpoint is annotated to the zebrafish development intended target family, where the subfamily is angiogenesis.
Zebrafish husbandry: Tropical 5D wild-type adult zebrafish were housed in at an approximate density of 1000 per 100 gallon tank at the Sinnhuber Aquatic Research Laboratory, Oregon State University, Corvallis, OR. Each tank was kept at standard laboratory conditions of 28C on a 14-h light/10-h dark photoperiod in fish water consisting of reverse osmosis water supplemented with a commercially available salt (Instant Ocean). Spawning funnels were placed into the tanks the night prior, and embryos were collected and staged. To increase bioavailability, the chorion was enzymatically removed using pronase (63.6mg/ml, >/= 3.5U/mg, Sigma-Aldrich: P5147) at 4 hours post fertilization (hpf) using a custom automated dechorionator.Chemical exposures: Six hpf dechorionated embryos were placed 1 embryo per well in a 96-well plate prefilled with 90 ul of EM using automated embryo placement systems (AEPS). Ten microliters of each row of dilution plate 2 was added to 2 exposure plates. The final DMSO concentration used was 0.64% (vol/vol). Thirty-two embryos were also exposed to 5uM trimethyltin chloride (positive control). Plates were sealed to prevent evaporation and foil covered to reduce light exposure and kept in a 28C incubator. Embryos were statically exposed until 120 hpf. At 24 hpf, embryos were assessed for photomotor response using a custom photomotor response analysis tool (PRAT) and for developmental toxicity endpoints (MO24: mortality at 24 hpf, DP: developmental progression, SM: spontaneous movement, and NC: notochord distortion). At 120 hpf, locomotor activity was measured using Viewpoint Zebralab and assessed for 18 endpoints. Zebrafish acquisition and analysis program (ZAAP), a custom program designed to inventory, acquire, and manage zebrafish data, was used to collect developmental endpoints as either present or absent (i.e., binary responses were recorded). If mortality occurred for an embryo (at either 24 or 120 hpf), the non-mortality endpoints were not measured.

Compound | outcome | AC50
O=S1OCC2C(CO1)C1(Cl)C(Cl)=C(Cl)C2(Cl)C1(Cl)Cl (stereo not given) | inactive | 
COP(=S)(OC)Oc1ccc([N+](=O)[O-])cc1 | inactive | 
O=C(NC(=O)c1c(F)cccc1F)Nc1ccc(OC(F)(F)C(F)OC(F)(F)F)c(Cl)c1 (stereo not given) | inactive | 
CCCN(CCC)c1c([N+](=O)[O-])cc(C(F)(F)F)cc1[N+](=O)[O-] | inactive | 
N#Cc1c(Cl)c(Cl)c(Cl)c(C#N)c1Cl | inactive | 
CNC(=O)CSP(=S)(OC)OC | inactive | 
CCC(C)(NC(=O)c1cc(Cl)c(C)c(Cl)c1)C(=O)CCl (stereo not given) | inactive | 
CC(C)(C)C(O)/C(=C\c1ccc(Cl)cc1Cl)n1cncn1 (stereo not given) | inactive | 
C#CCN1C(=O)COc2cc(F)c(N3C(=O)C4=C(CCCC4)C3=O)cc21 | inactive | 
COP(=S)(OC)Oc1ccc(SC)c(C)c1 | inactive | 
CCN(CC)C(=O)SCc1ccc(Cl)cc1 | inactive | 
O=C(O)C(F)(F)C(F)(F)C(F)(F)C(F)(F)C(F)(F)C(F)(F)C(F)(F)F | inactive | 
CC[C@H](C)[C@H]1O[C@]2(C=C[C@@H]1C)C[C@@H]1C[C@@H](C/C=C(\C)[C@@H](O[C@H]3C[C@H](OC)[C@@H](O[C@H]4C[C@H](OC)[C@@H](O)[C@H](C)O4)[C@H](C)O3)[C@@H](C)/C=C/C=C3\CO[C@@H]4[C@H](O)C(C)=C[C@@H](C(=O)O1)[C@]34O)O2 (tested in a mixture with another compound) | inactive | 
CC1(C)C(C=C(Cl)Cl)C1C(=O)OC(C#N)c1ccc(F)c(Oc2ccccc2)c1 (stereo not given) | inactive | 
Clc1ccccc1-c1nnc(-c2ccccc2Cl)nn1 | inactive | 
CN1CSC(=S)N(C)C1 | inactive | 
CC(C)N(C(=O)COc1nnc(C(F)(F)F)s1)c1ccc(F)cc1 | inactive | 
CC(C)(C)C(O)C(Oc1ccc(Cl)cc1)n1cncn1 (stereo not given) | inactive | 40.6 µM (active)
O=[N+]([O-])/N=C1\NCCN1Cc1ccc(Cl)nc1 | inactive | 

Compound | outcome | AC50
CCOCN(C(=O)CCl)c1c(C)cccc1CC | inactive | 
O=C(O)COc1ccc(Cl)cc1Cl | inactive | 
Cc1[nH]c(=O)n(C(C)(C)C)c(=O)c1Cl | inactive | 
CCC(C)(C)C(=O)OC1=C(c2ccc(Cl)cc2Cl)C(=O)OC12CCCCC2 | inactive | 
CNC(=O)Oc1ccccc1OC(C)C | inactive | 
O=C(Nc1ccccc1)Nc1cnns1 | inactive | 
O=S(=O)(O)C(F)(F)C(F)(F)C(F)(F)C(F)(F)C(F)(F)C(F)(F)C(F)(F)C(F)(F)F | inactive | 42.5 µM (active)
CC1(c2ccc(Oc3ccccc3)cc2)OC(=O)N(Nc2ccccc2)C1=O (stereo not given) | inactive | 
Oc1ccc(Cl)cc1Cc1ccccc1 | inactive | 
COP(=O)(OC)OC=C(Cl)Cl | inactive | 
O=[N+]([O-])c1c(Cl)c(Cl)c(Cl)c(Cl)c1Cl | inactive | 
CNC(=O)/C=C(\C)OP(=O)(OC)OC | inactive | 
O=C(O)CCCOc1ccc(Cl)cc1Cl | inactive | 
CCOC1Oc2ccc(OS(C)(=O)=O)cc2C1(C)C (stereo not given) | inactive | 
CCCN(CCOc1c(Cl)cc(Cl)cc1Cl)C(=O)n1ccnc1 | inactive | 
Oc1cc(Cl)ccc1Oc1ccc(Cl)cc1Cl | inactive | 
N#CN | inactive | 
ClC1C(Cl)C(Cl)C(Cl)C(Cl)C1Cl (stereo not given) | inactive | 
OCCOc1ccccc1 | inactive | 
